In all, about 5,500 compounds went through this assay and about 2,000 (36%) were called active. Not shown: some 18% with an inconclusive outcome. No stated cut-off is given here; in the data, active means normalized growth mostly below about 0.91 (no sharp cut-off); inconclusive means no clear call, values can overlap the other calls; inactive means mostly above about 0.92. Some of the results follow.
Assay: chemical genetic growth profiling, strain panel (AID 1159580);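 further: tested at 20 µM; growth read once vehicle control cultures reached saturation at 30 °C; 1 = growth at the plate median or of vehicle wells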
Details: growth OD

Measured: normalized growth

COc1ccc(OC)c(C(O)C(C)N)c1 (stereo unspecified)
inactive: S. cerevisiae deletion strains, locus YJR066W, strain TOR1, stronger effect = lower value 0.991 | S. cerevisiae deletion strains, locus YJR075W, strain HOC1, stronger effect = lower value 0.999 | S. cerevisiae deletion strains, locus YKL009W, strain mrt4, stronger effect = lower value 0.995 | S. cerevisiae deletion strains, locus YKL068W, stronger effect = lower value 0.997 | S. cerevisiae deletion strains, locus YKL085W, strain MDH1 (second series), stronger effect = lower value 1 | S. cerevisiae deletion strains, locus YKL085W, strain MDH1, stronger effect = lower value 1 | S. cerevisiae deletion strains, locus YKL160W, strain elf1, stronger effect = lower value 0.983 | S. cerevisiae deletion strains, locus YKL190W, strain CNB1, stronger effect = lower value 1.02 | S. cerevisiae deletion strains, locus YKR001C, strain vps1, stronger effect = lower value 1 | S. cerevisiae deletion strains, locus YKR026C, strain gcn3, stronger effect = lower value 0.994 | S. cerevisiae deletion strains, locus YKR091W, strain srl3, stronger effect = lower value 0.989 | S. cerevisiae deletion strains, locus YLL001W, strain dnm1, stronger effect = lower value 0.972 | S. cerevisiae deletion strains, locus YLL026W, stronger effect = lower value 0.99 | S. cerevisiae deletion strains, locus YLL041C, strain sdh2, stronger effect = lower value 1 | S. cerevisiae deletion strains, locus YLR027C, strain aat2, stronger effect = lower value 0.987 | S. cerevisiae deletion strains, locus YLR039C, strain RIC1, stronger effect = lower value 1.07 | S. cerevisiae deletion strains, locus YLR058C, strain SHM2, stronger effect = lower value 1.01 | S. cerevisiae deletion strains, locus YLR102C, strain apc9, stronger effect = lower value 0.992 | S. cerevisiae deletion strains, locus YLR113W, strain HOG1, stronger effect = lower value 1.08 | S. cerevisiae deletion strains, locus YLR221C, strain rsa3, stronger effect = lower value 0.994 | S. cerevisiae deletion strains, locus YLR258W, strain gsy2, stronger effect = lower value 1.01 | S. cerevisiae deletion strains, locus YLR262C, strain YPT6 (second series), stronger effect = lower value 0.999 | S. cerevisiae deletion strains, locus YLR262C, strain YPT6, stronger effect = lower value 1.08 | S. cerevisiae deletion strains, locus YLR268W, strain sec22, stronger effect = lower value 1 | S. cerevisiae deletion strains, locus YLR320W, strain mms22, stronger effect = lower value 0.989 | S. cerevisiae deletion strains, locus YLR330W, strain CHS5, stronger effect = lower value 1.01 | S. cerevisiae deletion strains, locus YLR342W, strain FKS1 (second series), stronger effect = lower value 1.01 | S. cerevisiae deletion strains, locus YLR342W, strain FKS1, stronger effect = lower value 0.976 | S. cerevisiae deletion strains, locus YLR357W, strain rsc2, stronger effect = lower value 0.971 | S. cerevisiae deletion strains, locus YLR370C, strain arc18, stronger effect = lower value 0.988 | S. cerevisiae deletion strains, locus YLR371W, strain rom2, stronger effect = lower value 0.989 | S. cerevisiae deletion strains, locus YLR384C, strain iki3, stronger effect = lower value 0.987 | S. cerevisiae deletion strains, locus YLR418C, strain cdc73, stronger effect = lower value 1.02 | S. cerevisiae deletion strains, locus YML016C, strain PPZ1, stronger effect = lower value 1.02 | S. cerevisiae deletion strains, locus YML032C, strain rad52, stronger effect = lower value 0.977 | S. cerevisiae deletion strains, locus YML120C, strain ndi1, stronger effect = lower value 0.997 | S. cerevisiae deletion strains, locus YML124C, strain tub3, stronger effect = lower value 0.993 | S. cerevisiae deletion strains, locus YMR078C, strain ctf18, stronger effect = lower value 0.987 | S. cerevisiae deletion strains, locus YMR125W, strain sto1, stronger effect = lower value 0.994 | S. cerevisiae deletion strains, locus YMR129W, stronger effect = lower value 0.978 | S. cerevisiae deletion strains, locus YMR205C, strain PFK2, stronger effect = lower value 1 | S. cerevisiae deletion strains, locus YMR223W, strain ubp8, stronger effect = lower value 0.996 | S. cerevisiae deletion strains, locus YMR231W, strain pep5, stronger effect = lower value 0.99 | S. cerevisiae deletion strains, locus YMR263W, strain SAP30, stronger effect = lower value 1.03 | S. cerevisiae deletion strains, locus YMR307W, strain GAS1, stronger effect = lower value 0.992 | S. cerevisiae deletion strains, locus YNL067W, strain RPL9B, stronger effect = lower value 1.02 | S. cerevisiae deletion strains, locus YNL071W, strain lat1, stronger effect = lower value 1 | S. cerevisiae deletion strains, locus YNL128W, strain TEP1, stronger effect = lower value 1.01 | S. cerevisiae deletion strains, locus YNL153C, strain GIM3, stronger effect = lower value 1.04 | S. cerevisiae deletion strains, locus YNL175C, strain NOP13, stronger effect = lower value 0.996 | S. cerevisiae deletion strains, locus YNL183C, strain NPR1, stronger effect = lower value 1.01 | S. cerevisiae deletion strains, locus YNL197C, strain WHI3, stronger effect = lower value 1.01 | S. cerevisiae deletion strains, locus YNL209W, strain ssb2, stronger effect = lower value 1 | S. cerevisiae deletion strains, locus YNL224C, strain SQS1, stronger effect = lower value 1.01 | S. cerevisiae deletion strains, locus YNL233W, strain BNI4, stronger effect = lower value 1.02 | S. cerevisiae deletion strains, locus YNL248C, strain rpa49, stronger effect = lower value 0.997 | S. cerevisiae deletion strains, locus YNL250W, strain rad50, stronger effect = lower value 0.978 | S. cerevisiae deletion strains, locus YNL271C, strain bni1, stronger effect = lower value 1 | S. cerevisiae deletion strains, locus YNL298W, strain CLA4, stronger effect = lower value 1 | S. cerevisiae deletion strains, locus YNL307C, strain MCK1, stronger effect = lower value 0.976 | S. cerevisiae deletion strains, locus YNL322C, strain KRE1 (second series), stronger effect = lower value 0.991 | S. cerevisiae deletion strains, locus YNL322C, strain KRE1, stronger effect = lower value 1.01 | S. cerevisiae deletion strains, locus YNR049C, strain mso1, stronger effect = lower value 0.99 | S. cerevisiae deletion strains, locus YNR052C, strain pop2, stronger effect = lower value 0.992 | S. cerevisiae deletion strains, locus YOL006C, strain TOP1, stronger effect = lower value 1.13 | S. cerevisiae deletion strains, locus YOL012C, strain htz1 1.17 | S. cerevisiae deletion strains, locus YOL147C, strain pex11, stronger effect = lower value 0.979 | S. cerevisiae deletion strains, locus YOR001W, strain rrp6, stronger effect = lower value 0.992 | S. cerevisiae deletion strains, locus YOR061W, strain CKA2, stronger effect = lower value 1.02 | S. cerevisiae deletion strains, locus YOR069W, strain VPS5, stronger effect = lower value 1.01 | S. cerevisiae deletion strains, locus YOR070C, strain gyp1, stronger effect = lower value 0.999 | S. cerevisiae deletion strains, locus YOR080W, strain dia2, stronger effect = lower value 0.99 | S. cerevisiae deletion strains, locus YOR083W, strain WHI5 (second series), stronger effect = lower value 1.01 | S. cerevisiae deletion strains, locus YOR083W, strain WHI5, stronger effect = lower value 0.961 | S. cerevisiae deletion strains, locus YOR106W, strain vam3, stronger effect = lower value 0.986 | S. cerevisiae deletion strains, locus YOR136W, strain idh2, stronger effect = lower value 0.982 | S. cerevisiae deletion strains, locus YOR144C, strain elg1, stronger effect = lower value 0.985 | S. cerevisiae deletion strains, locus YOR184W, strain ser1, stronger effect = lower value 0.978 | S. cerevisiae deletion strains, locus YOR231W, strain MKK1, stronger effect = lower value 1.07 | S. cerevisiae deletion strains, locus YOR265W, strain rbl2, stronger effect = lower value 0.997 | S. cerevisiae deletion strains, locus YOR270C, strain vph1, stronger effect = lower value 1.01 | S. cerevisiae deletion strains, locus YOR290C, strain snf2, stronger effect = lower value 1.01 | S. cerevisiae deletion strains, locus YOR316C, strain cot1, stronger effect = lower value 0.991 | S. cerevisiae deletion strains, locus YPL051W, strain arl3, stronger effect = lower value 0.991 | S. cerevisiae deletion strains, locus YPL055C, strain LGE1, stronger effect = lower value 1.06 | S. cerevisiae deletion strains, locus YPL078C, strain atp4, stronger effect = lower value 0.961 | S. cerevisiae deletion strains, locus YPL106C, strain sse1, stronger effect = lower value 1.01 | S. cerevisiae deletion strains, locus YPL240C, strain hsp82, stronger effect = lower value 0.991 | S. cerevisiae deletion strains, locus YPL241C, strain CIN2, stronger effect = lower value 1.01 | S. cerevisiae deletion strains, locus YPL256C, strain CLN2, stronger effect = lower value 1.06 | S. cerevisiae deletion strains, locus YPR119W, strain clb2, stronger effect = lower value 0.988 | S. cerevisiae deletion strains, locus YPR141C, strain kar3, stronger effect = lower value 0.984 | S. cerevisiae deletion strains, locus YPR163C, strain tif3, stronger effect = lower value 0.98 | S. cerevisiae deletion strains, locus YPR167C, strain met16, stronger effect = lower value 0.996 | S. cerevisiae deletion strains, strain wtn01, stronger effect = lower value 1.01 | S. cerevisiae strains, strain wild type, stronger effect = lower value 1.01

From PubChem BioAssay AID1159580 (chemical genetic matrix, 2015)
